SNCA viab count: counter-screen for SNCA expression inhibitors: cell viability | HEK-293-SNCA-luc viability, GF-AFC fluorescence, 24 h | actives 0.12% (n = 150,000) | Potency, µM (highest dose often 57.1 µM), usual class: cytotoxic | AID 1671193; note: nearly all actives have a fitted effect of over 30% in size
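Cytotoxicity counterscreen: after 24 h compound treatment of genome-edited SNCA-luciferase HEK-293 cells, live-cell protease substrate GF-AFC read by fluorescence after 30 min; activity scaled between DMSO (0%) and medium-only (-100%), curves Hill-fitted.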
IP6K1 inh: blocks human inositol hexakisphosphate kinase 1; actives 0.81% (n = 140,000); Q92551; IP6K1 kinase, ADP-Glo luminescence, 2 h; stronger effect = lower value; activity change, % (series mostly up to about 58 µM); AID 1645851; in the data active = activity change below about -25%
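ADP-Glo luminescence measures ADP made by human IP6K1 during a 2 h RT reaction with ATP/IP6 (mix at 1.3 mM/130 uM); top library doses 57.5 and 19.1 uM final.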
SNCA expr inhib: SNCA gene expression inhibition | HEK-293 SNCA-luciferase knock-in, luminescence, 24 h | actives 0.17% (n = 140,000) | Potency, µM (doses to about 57.2 µM), hits mostly inhibitors; note: nearly all actives have a fitted effect of over 45% in size
KDM5B inh: KDM5B demethylase inhibition; Q9UGL1; KDM5B demethylase, FDH-coupled NADH fluorescence (FDH is formaldehyde dehydrogenase); Potency, µM (titrated, usually from 57.7 µM), hits mostly inhibitors; actives 2.6% (n = 220,000); AID 1347165; note: nearly all actives have a fitted effect of over 70% in size
Target sequence (Q9UGL1 whole entry, looked up): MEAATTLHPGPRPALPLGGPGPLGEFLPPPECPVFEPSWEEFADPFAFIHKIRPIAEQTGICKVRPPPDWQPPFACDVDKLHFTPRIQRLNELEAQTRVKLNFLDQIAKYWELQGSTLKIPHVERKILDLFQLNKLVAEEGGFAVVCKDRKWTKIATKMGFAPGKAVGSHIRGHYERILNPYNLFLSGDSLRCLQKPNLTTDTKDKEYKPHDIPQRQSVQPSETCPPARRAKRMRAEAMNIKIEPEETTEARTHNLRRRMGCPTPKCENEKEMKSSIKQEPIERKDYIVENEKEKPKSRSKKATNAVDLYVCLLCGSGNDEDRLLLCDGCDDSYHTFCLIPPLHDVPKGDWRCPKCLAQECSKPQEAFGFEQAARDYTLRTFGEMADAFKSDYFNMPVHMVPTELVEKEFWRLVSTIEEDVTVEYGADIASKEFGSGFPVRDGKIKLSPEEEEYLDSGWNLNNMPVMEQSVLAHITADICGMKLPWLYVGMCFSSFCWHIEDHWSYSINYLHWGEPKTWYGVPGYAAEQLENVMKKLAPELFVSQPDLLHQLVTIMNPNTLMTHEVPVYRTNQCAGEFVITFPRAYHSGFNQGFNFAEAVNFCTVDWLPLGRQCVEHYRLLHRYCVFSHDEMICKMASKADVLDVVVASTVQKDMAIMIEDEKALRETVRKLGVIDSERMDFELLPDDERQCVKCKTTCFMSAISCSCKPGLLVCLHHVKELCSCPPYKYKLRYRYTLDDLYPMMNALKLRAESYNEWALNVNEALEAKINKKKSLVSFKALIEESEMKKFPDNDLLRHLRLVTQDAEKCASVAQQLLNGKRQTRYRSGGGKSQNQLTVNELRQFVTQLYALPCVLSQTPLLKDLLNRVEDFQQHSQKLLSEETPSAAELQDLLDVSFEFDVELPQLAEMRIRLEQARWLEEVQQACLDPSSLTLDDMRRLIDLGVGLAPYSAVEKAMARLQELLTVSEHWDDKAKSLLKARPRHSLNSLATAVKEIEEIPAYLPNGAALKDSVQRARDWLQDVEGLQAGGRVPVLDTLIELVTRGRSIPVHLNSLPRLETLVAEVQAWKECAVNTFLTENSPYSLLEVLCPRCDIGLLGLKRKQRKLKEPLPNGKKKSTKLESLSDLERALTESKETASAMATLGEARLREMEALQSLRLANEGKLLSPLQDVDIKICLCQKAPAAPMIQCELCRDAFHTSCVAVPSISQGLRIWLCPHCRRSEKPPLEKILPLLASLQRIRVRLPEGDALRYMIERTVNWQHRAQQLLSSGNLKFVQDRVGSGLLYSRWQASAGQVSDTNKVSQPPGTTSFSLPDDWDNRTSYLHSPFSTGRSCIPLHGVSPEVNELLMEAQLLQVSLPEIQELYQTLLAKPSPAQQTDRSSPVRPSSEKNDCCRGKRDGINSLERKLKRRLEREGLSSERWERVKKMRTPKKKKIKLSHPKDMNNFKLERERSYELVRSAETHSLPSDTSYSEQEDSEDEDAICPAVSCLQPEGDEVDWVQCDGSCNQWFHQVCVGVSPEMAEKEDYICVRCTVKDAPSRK
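Here, H3K4me3 peptide (12.5 µM in substrate mix) is demethylated by KDM5BΔAP, 200 nM final, after 10 min compound exposure. Formaldehyde product is coupled through FDH (0.25 U/mL in mix) to NADH fluorescence; 30-min ΔRFU feeds dose-response curves.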
Each line names hits and unclear results; the compound was inactive in the other large screens; ! = repeats disagree. A selection: hits, their analogues and other compounds. The true share with any hit is near 2.8%. Unless noted, calls come from the whole dose curve; as a rule, active = well fitted curve in the direction sought with a large enough effect; inconclusive = small, poorly fitted or top-dose-only effect, or another doubt; inactive = no such curve, though single readings can be large; an effect the other way counts as inactive or inconclusive.

Fc1ccc(-c2cc3c(cn2)CN(Cc2ccncc2)CCN3)cc1Cl	SNCA expr inhib inconclusive, KDM5B inh 35.5µM
Cc1cccc2ncc(C(=O)N3CCC4(CCNC(=O)CC4)CC3)c(=O)n12	SNCA expr inhib inconclusive, KDM5B inh 22.4µM
CCNc1cc(N2CCC(CCC(=O)NC3CCCC3)CC2)ncn1	SNCA expr inhib 2.2µM
COc1ccc(-c2cc(C(=O)O)cc(S(=O)(=O)N3CCN(C)CC3)c2)cc1	KDM5B inh 16µM
CCN(CC(C)C#N)C(=O)C1CCCC1 (configuration not stated)	none (no result: SNCA viab count, IP6K1 inh, SNCA expr inhib)
Cc1cn2nc(C(=O)NC(C)CCc3ccccc3)cc2c(N2CCCC2)n1 (configuration not stated)	none
COc1ccc(CNC(=O)C2CCN(S(=O)(=O)c3cn(C)cn3)CC2)cc1	none
Cc1n[nH]c(C)c1C(N)C(=O)N1CCN(c2ccc3nccn3n2)CC1 (configuration not stated)	KDM5B inh 28µM
CN(Cc1cc(C2CC2)n[nH]1)c1cc(C2CC(N)C2)nc(N)n1 (configuration not stated)	KDM5B inh inconclusive
Cc1ccc(-c2cn3c(n2)CO[C@@H](CNC(=O)c2cccnc2)C3)cc1	KDM5B inh inconclusive
Cc1ccc(NC(=O)c2cc3c(N4CCSCC4)nc(C)cn3n2)c(C)c1	KDM5B inh 32µM
CC(=O)N1CCN(c2nc(-c3c(C)noc3C)cc3c2cc(-c2ccccc2)n3C)CC1	KDM5B inh 39.8µM
Cc1ccc(NC(=O)C2CC(=O)Nc3nc(C)nn32)cc1 (configuration not stated)	none
O=C(Nc1ccc(Cl)cc1)c1nc2c(o1)CCN(Cc1cc(F)ccc1F)CC2	KDM5B inh 32µM
CC1Cc2cc(-c3ccnc4ncnn34)ccc2O1 (configuration not stated)	KDM5B inh 28µM
CCCc1noc(-c2ccn3c(CNC(=O)c4ccc(C)c(F)c4)nnc3c2)n1	KDM5B inh 28µM
COc1ccccc1CCC(=O)N1C[C@@H](C(N)=O)[C@H](c2nc(C)no2)C1	none
Cc1noc(C)c1-c1cc2c(cc(C)n2CCN(C)C)c(-c2ccsc2)n1	KDM5B inh 32µM
O=C([C@H]1CCC[C@@H](O)C1)N1CCN(c2ccc3nccn3n2)CC1	KDM5B inh 28µM
COCCNC(=O)c1ccc2c(c1)N(C)C(CC(=O)NCc1ccccn1)CO2 (configuration not stated)	SNCA expr inhib inconclusive, KDM5B inh 28µM
CCn1cnnc1-c1nn(C)c2c1CN(C(=O)CCn1nc(C)cc1C)CC2	none (no result: KDM5B inh)
COc1ccc(-c2ccc3c(n2)CN(CCOc2ccccc2)C(=O)CO3)cc1	KDM5B inh 13µM
Cn1c(-c2ccccc2)c(C(=O)C(N)=O)c2ccccc21	none (no result: SNCA viab count, IP6K1 inh, SNCA expr inhib)
COc1ccccc1N1CCCc2ncc(C(=O)Nc3cccc(C(F)(F)F)c3)cc21	KDM5B inh 31.6µM
C#CCNC(=O)[C@@H]1Cc2cn(Cc3cc(C)on3)c3cccc(c23)[C@H](CC(C)C)N1	KDM5B inh 32µM
CCS(=O)(=O)Nc1ccc(C)n(CC(=O)NCc2cccc(Br)c2)c1=O	none
CC(C)S(=O)(=O)c1oc(-c2ccc(F)cc2)nc1S(=O)(=O)c1ccccc1	SNCA viab count 2.5µM, SNCA expr inhib inconclusive, KDM5B inh inconclusive
CC(=O)Nc1cc(-c2cn(C)c(=O)n3cc(CN4CC[S+](=O)([O-])CC4)nc23)ccn1	KDM5B inh 35µM
OC1CC(c2cc(N3CCN(c4nsc5ccccc45)CC3)ncn2)C1 (configuration not stated)	SNCA viab count inconclusive, SNCA expr inhib inconclusive, KDM5B inh 32µM
Cc1ccccc1NC(=O)CSc1nc(=O)[nH]c2c1CCCC2	none (no result: SNCA viab count, IP6K1 inh, SNCA expr inhib)
CNC(=O)c1cccnc1N1CCOC(c2ccc3cc(OC)ccc3c2)C1 (configuration not stated)	none
CC(C)c1ccc(C#N)c(N2CC[C@H](N3CCOCC3)[C@H](CCCO)C2)n1	KDM5B inh 28µM
O=C(O)Cn1ccc2cc(OCCc3cccc(-c4ccc(Cl)cc4)c3)cnc21	SNCA expr inhib inconclusive, KDM5B inh 35µM
Cn1c2ccc(NC(=O)c3ccccc3)cc2c(=O)n2nc(C(=O)O)cc12	none (no result: SNCA expr inhib, KDM5B inh)
Cc1nc(C2CC(NC(=O)c3cnc(N)nc3C(F)(F)F)C2)cc(=O)[nH]1 (configuration not stated)	KDM5B inh 28.2µM
COc1cccc(CN2CCC[C@@H](O)[C@H](NC(=O)c3ccc(OCc4ccccc4)cc3)C2)c1	SNCA expr inhib inconclusive
CCOC(=O)c1ccc(NC(=O)C2CCOCC2)cc1	none (no result: SNCA viab count, IP6K1 inh, SNCA expr inhib)
Oc1c(C(c2ccc(Cl)cc2)N2CCCC2)sc2nc(-c3ccco3)nn12 (configuration not stated)	none
CCN(CC)c1ccc(NC(=O)c2cc(S(N)(=O)=O)ccc2C)cc1	none (no result: SNCA viab count, IP6K1 inh, SNCA expr inhib)
Cc1ccccc1C(=O)NCc1nnc2c(-c3nc(C(C)C)no3)cccn12	KDM5B inh inconclusive
CCC(C)S(=O)(=O)c1oc(-c2cccs2)nc1S(=O)(=O)c1ccccc1 (configuration not stated)	SNCA viab count 2.8µM, SNCA expr inhib inconclusive
CCC(C)C(=O)N1CCC2(CC1)NCCc1c2[nH]c2ccc(OC)cc12 (configuration not stated)	KDM5B inh 32µM
CCn1ccc(C(=O)N2CCC3(CC2)c2[nH]c4ccccc4c2CCN3C)n1	KDM5B inh 28µM
CCCSCCCNC(=O)C1CCCN(c2nn3cc(-c4ccc(OC)cc4)nc3s2)C1 (configuration not stated)	SNCA viab count inconclusive
CCOc1ccccc1NC(=O)Cn1ccn2nc3c(c2c1=O)CCCC3	none
CSc1ccc(-c2ccc3c(c2)C(=O)N2CC[C@H](NC(=O)c4cccs4)C[C@H]2C(=O)N3)cc1	KDM5B inh 28µM
CC1(CNc2ccccc2)COc2ccc(C(=O)NCCOc3ccccc3)cc2N1 (configuration not stated)	KDM5B inh 28.2µM
CC(=O)c1c(C)n(-c2ccc(C)cc2C)c2ccc(OCC(N)=O)cc12	none (no result: SNCA viab count, IP6K1 inh, SNCA expr inhib)
COc1c(Cl)cc(C(=O)Nc2cc(-c3nc4ccccc4[nH]3)ccc2C)cc1Cl	SNCA expr inhib inconclusive, KDM5B inh inconclusive
Cc1ccc(-c2cc(C(=O)N3CCC(Cc4nncn4CC4CC4)CC3)c3ccccc3n2)cc1C	KDM5B inh 22.4µM
COc1ncccc1-c1nc(-c2c(C)noc2C)cc2c1cc(C)n2C	none
Cc1ccc(Cl)cc1N1CCN(C(=O)c2cn(C3CCCCC3)c(=O)c3c2c2ccccc2n3C)CC1	none
O=C(COc1ccc(Cl)cc1)NCCc1csc(-c2ccncc2)n1	none (no result: SNCA viab count, IP6K1 inh, SNCA expr inhib)
COc1ccc(-c2nc3scc(CCNS(=O)(=O)c4c(C)noc4C)n3n2)cc1	SNCA viab count inconclusive
CC(=O)N1CCN(c2cc(-c3noc([C@@H]4CCCN4Cc4ccc(N(C)C)cc4)n3)ccn2)CC1	KDM5B inh 28.2µM
CCc1ccccc1NC(=O)CSc1nc2n[nH]c(C)c2c(=N)n1-c1cccc(C)c1	SNCA viab count inconclusive, KDM5B inh inconclusive
CC(=O)N1CCN(c2ncccc2-c2cc(-c3ccccc3)nc3c(C)noc23)CC1	KDM5B inh 35.5µM
CN1CCCC2(C1)CN(C)c1ccc(C(=O)NCC3CCCCC3)cc12 (configuration not stated)	KDM5B inh 35µM
COc1ccc2[nH]c3c(c2c1)CCNC31CCN(C(=O)C2CC=CC2)CC1	KDM5B inh 22µM
O=C(Nc1ccccc1C(F)(F)F)n1ncc2cc(Cl)ccc21	none
Cc1ccccc1CN1C(=O)c2ccccc2Sc2ccc(C(=O)O)cc21	none
